Measured values as given in PubChem BioAssay AID1159580 (chemical genetic matrix, 2015).
Among all 5,500 compounds or so, about 2,000 (36%) were called active. Inconclusive results (about 18%) are left out. No stated cut-off is given here; in the data, active means normalized growth mostly below about 0.91 (no sharp cut-off); inconclusive means no clear call, values can overlap the other calls; inactive means mostly above about 0.92. The list shows a part of the results.

Assay: chemical genetic growth profiling, strain panel (AID 1159580);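 further: tested at 20 µM; growth read once vehicle control cultures reached saturation at 30 °C; 1 = growth at the plate median or of vehicle wells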
Conditions: S. cerevisiae deletion strains, growth OD

Measured: normalized growth

C[C@@H]1OC(O[C@H]2[C@H](OC(=O)[C@]34CCC(C)(C)CC3C3=CCC5[C@@]6(C)CC[C@H](OC7O[C@@H](C)[C@H](O[C@@H]8OC[C@@H](O)[C@H](O)[C@H]8O)[C@@H](O)[C@H]7O)C(C)(C)C6CC[C@@]5(C)[C@]3(C)CC4O)OC[C@H](O)[C@H]2O)[C@H](O)[C@H](O)[C@H]1O[C@@H]1O[C@H](CO)[C@@H](O)[C@H](O)[C@H]1O (some centres not stated)
active: locus YDL035C, strain GPR1, stronger effect = lower value 0.785 | locus YDL134C, strain PPH21, stronger effect = lower value 0.883 | locus YDL192W, strain arf1, stronger effect = lower value 0.825 | locus YDR162C, strain NBP2, stronger effect = lower value 0.0581 | locus YDR388W, stronger effect = lower value 0.918 | locus YER155C, strain BEM2, stronger effect = lower value 1.12 [resistant] | locus YER167W, strain BCK2, stronger effect = lower value 0.895 | locus YHR030C, strain SLT2, stronger effect = lower value 0.323 | locus YJL095W, strain BCK1, stronger effect = lower value 0.33 | locus YKL009W, strain mrt4, stronger effect = lower value 0.876 | locus YKL085W, strain MDH1 (second series), stronger effect = lower value 0.904 | locus YKL085W, strain MDH1, stronger effect = lower value 0.904 | locus YKR001C, strain vps1, stronger effect = lower value 0.721 | locus YLR371W, strain rom2, stronger effect = lower value 0.714 | locus YLR418C, strain cdc73, stronger effect = lower value 0.745 | locus YML032C, strain rad52, stronger effect = lower value 0.824 | locus YMR223W, strain ubp8, stronger effect = lower value 0.895 | locus YMR307W, strain GAS1, stronger effect = lower value 0.212 | locus YNL250W, strain rad50, stronger effect = lower value 0.891 | locus YNL298W, strain CLA4, stronger effect = lower value 0.838 | locus YNR052C, strain pop2, stronger effect = lower value 0.815 | locus YOL012C, strain htz1 2.15 [resistant] | locus YOR061W, strain CKA2, stronger effect = lower value 0.59 | locus YOR184W, strain ser1, stronger effect = lower value 0.79 | locus YPR167C, strain met16, stronger effect = lower value 0.861
inactive: locus YBR021W, strain FUR4, stronger effect = lower value 0.963 | locus YBR229C, strain ROT2, stronger effect = lower value 0.967 | locus YCL029C, strain bik1, stronger effect = lower value 1.01 | locus YDL074C, strain BRE1, stronger effect = lower value 0.885 | locus YDL101C, strain DUN1, stronger effect = lower value 0.984 | locus YDL185W, strain tfp1, stronger effect = lower value 0.974 | locus YDR101C, strain arx1, stronger effect = lower value 0.985 | locus YDR318W, strain mcm21, stronger effect = lower value 0.917 | locus YDR502C, strain sam2, stronger effect = lower value 0.936 | locus YEL061C, strain CIN8, stronger effect = lower value 0.95 | locus YER110C, stronger effect = lower value 0.996 | locus YGL078C, strain dbp3, stronger effect = lower value 0.929 | locus YGL086W, strain mad1, stronger effect = lower value 0.977 | locus YGL248W, strain PDE1, stronger effect = lower value 0.993 | locus YGR135W, strain pre9, stronger effect = lower value 0.978 | locus YGR252W, strain gcn5, stronger effect = lower value 0.934 | locus YHR079C, strain IRE1 (second series), stronger effect = lower value 0.975 | locus YHR094C, strain hxt1, stronger effect = lower value 0.982 | locus YHR129C, strain ARP1, stronger effect = lower value 0.923 | locus YHR200W, strain rpn10, stronger effect = lower value 0.974 | locus YIL066C, strain RNR3, stronger effect = lower value 0.912 | locus YIL073C, strain SPO22, stronger effect = lower value 0.936 | locus YIL125W, strain kgd1, stronger effect = lower value 0.958 | locus YIR030C, strain dcg1, stronger effect = lower value 0.969 | locus YJL134W, strain LCB3, stronger effect = lower value 1.04 | locus YJL168C, strain set2, stronger effect = lower value 1.01 | locus YJL187C, strain SWE1 (second series), stronger effect = lower value 0.925 | locus YJR043C, strain POL32, stronger effect = lower value 0.858 | locus YJR075W, strain HOC1, stronger effect = lower value 0.957 | locus YKL068W, stronger effect = lower value 0.949 | locus YLR039C, strain RIC1, stronger effect = lower value 0.842 | locus YLR058C, strain SHM2, stronger effect = lower value 0.972 | locus YLR102C, strain apc9, stronger effect = lower value 0.982 | locus YLR262C, strain YPT6, stronger effect = lower value 0.709 | locus YLR268W, strain sec22, stronger effect = lower value 0.966 | locus YLR330W, strain CHS5, stronger effect = lower value 0.993 | locus YLR342W, strain FKS1 (second series), stronger effect = lower value 0.927 | locus YML016C, strain PPZ1, stronger effect = lower value 1 | locus YML124C, strain tub3, stronger effect = lower value 0.993 | locus YMR078C, strain ctf18, stronger effect = lower value 0.987 | locus YNL067W, strain RPL9B, stronger effect = lower value 0.983 | locus YNL128W, strain TEP1, stronger effect = lower value 0.887 | locus YNL153C, strain GIM3, stronger effect = lower value 0.958 | locus YNL233W, strain BNI4, stronger effect = lower value 0.997 | locus YNL271C, strain bni1, stronger effect = lower value 1 | locus YNL307C, strain MCK1, stronger effect = lower value 0.991 | locus YOL147C, strain pex11, stronger effect = lower value 0.986 | locus YOR069W, strain VPS5, stronger effect = lower value 1.01 | locus YOR136W, strain idh2, stronger effect = lower value 0.951 | locus YOR144C, strain elg1, stronger effect = lower value 0.982 | locus YOR316C, strain cot1, stronger effect = lower value 0.984 | locus YPL055C, strain LGE1, stronger effect = lower value 0.841 | locus YPL241C, strain CIN2, stronger effect = lower value 0.989 | locus YPR119W, strain clb2, stronger effect = lower value 0.988 | locus YPR141C, strain kar3, stronger effect = lower value 0.981 | locus YPR163C, strain tif3, stronger effect = lower value 0.935 | strain wtn01, stronger effect = lower value 0.955

CC1(C)CCC2(C(=O)O)CCC3(C)C(=CCC4C5(C)CCC(O)C(C)(C)C5C(O)CC43C)C2C1 (configuration not stated)
inactive: locus YAL021C, strain ccr4, stronger effect = lower value 1 | locus YAL026C, strain drs2, stronger effect = lower value 1.04 | locus YAL030W, strain snc1, stronger effect = lower value 1.03 | locus YBL061C, strain skt5, stronger effect = lower value 1.03 | locus YBR009C, strain hhf1, stronger effect = lower value 1.02 | locus YBR023C, strain chs3, stronger effect = lower value 1.04 | locus YBR171W, strain sec66, stronger effect = lower value 1.05 | locus YBR231C, strain swc5, stronger effect = lower value 1.03 | locus YBR279W, strain paf1, stronger effect = lower value 1.03 | locus YCL011C, strain gbp2, stronger effect = lower value 1.02 | locus YCL016C, strain dcc1, stronger effect = lower value 1.01 | locus YCL069W, strain vba3, stronger effect = lower value 1.03 | locus YCR088W, strain abp1, stronger effect = lower value 1.04 | locus YDL040C, strain nat1, stronger effect = lower value 1.04 | locus YDR001C, strain nth1, stronger effect = lower value 1.03 | locus YDR137W, strain rgp1, stronger effect = lower value 0.871 | locus YDR159W, strain sac3, stronger effect = lower value 1.01 | locus YDR195W, strain ref2 1.06 | locus YDR297W, strain sur2, stronger effect = lower value 1.04 | locus YDR334W, strain swr1, stronger effect = lower value 1.04 | locus YDR335W, strain msn5, stronger effect = lower value 1.01 | locus YDR392W, strain spt3, stronger effect = lower value 0.966 | locus YEL003W, strain gim4, stronger effect = lower value 1.01 | locus YEL037C, strain rad23, stronger effect = lower value 1.02 | locus YER015W, strain faa2, stronger effect = lower value 1.03 | locus YER016W, strain bim1, stronger effect = lower value 1.04 | locus YER111C, strain swi4, stronger effect = lower value 1.02 | locus YER155C, strain BEM2 (second series), stronger effect = lower value 1.03 | locus YFR010W, strain ubp6, stronger effect = lower value 1.06 | locus YGL167C, strain pmr1, stronger effect = lower value 1.05 | locus YGL173C, strain kem1, stronger effect = lower value 1.03 | locus YGL227W, strain vid30, stronger effect = lower value 1.04 | locus YGL240W, strain doc1, stronger effect = lower value 0.961 | locus YGL253W, strain hxk2, stronger effect = lower value 1.04 | locus YHR013C, strain ard1, stronger effect = lower value 1.12 | locus YHR027C, strain rpn1, stronger effect = lower value 1.04 | locus YHR142W, strain chs7, stronger effect = lower value 1.02 | locus YJL092W, strain hpr5, stronger effect = lower value 1.04 | locus YJL095W, strain BCK1 (second series), stronger effect = lower value 1.05 | locus YJL115W, strain asf1, stronger effect = lower value 1.03 | locus YJL129C, strain trk1, stronger effect = lower value 0.972 | locus YJL154C, strain vps35, stronger effect = lower value 1.02 | locus YJL164C, strain tpk1, stronger effect = lower value 1.02 | locus YJL166W, strain qcr8, stronger effect = lower value 1.02 | locus YJL187C, strain SWE1, stronger effect = lower value 1.03 | locus YKL160W, strain elf1, stronger effect = lower value 1.03 | locus YKR026C, strain gcn3, stronger effect = lower value 1.05 | locus YKR091W, strain srl3, stronger effect = lower value 1.03 | locus YLL001W, strain dnm1, stronger effect = lower value 1.02 | locus YLL026W, stronger effect = lower value 1.03 | locus YLL041C, strain sdh2, stronger effect = lower value 1.05 | locus YLR027C, strain aat2, stronger effect = lower value 1.04 | locus YLR221C, strain rsa3, stronger effect = lower value 1.03 | locus YLR258W, strain gsy2, stronger effect = lower value 1.02 | locus YLR262C, strain YPT6 (second series), stronger effect = lower value 0.938 | locus YLR320W, strain mms22, stronger effect = lower value 1.02 | locus YLR342W, strain FKS1, stronger effect = lower value 1.04 | locus YLR357W, strain rsc2, stronger effect = lower value 1.01 | locus YLR370C, strain arc18, stronger effect = lower value 1.04 | locus YLR384C, strain iki3, stronger effect = lower value 1.04 | locus YML120C, strain ndi1, stronger effect = lower value 1.02 | locus YMR058W, strain fet3, stronger effect = lower value 1.01 | locus YMR125W, strain sto1, stronger effect = lower value 1.03 | locus YMR129W, stronger effect = lower value 1.03 | locus YMR205C, strain PFK2, stronger effect = lower value 1.02 | locus YMR231W, strain pep5, stronger effect = lower value 1.02 | locus YNL071W, strain lat1, stronger effect = lower value 1.05 | locus YNL209W, strain ssb2, stronger effect = lower value 1.04 | locus YNL248C, strain rpa49, stronger effect = lower value 1.01 | locus YNL322C, strain KRE1 (second series), stronger effect = lower value 1.05 | locus YNR049C, strain mso1, stronger effect = lower value 1.04 | locus YOR001W, strain rrp6, stronger effect = lower value 0.964 | locus YOR070C, strain gyp1, stronger effect = lower value 1.03 | locus YOR080W, strain dia2, stronger effect = lower value 1.04 | locus YOR083W, strain WHI5, stronger effect = lower value 1.02 | locus YOR106W, strain vam3, stronger effect = lower value 0.901 | locus YOR265W, strain rbl2, stronger effect = lower value 1.02 | locus YOR270C, strain vph1, stronger effect = lower value 0.911 | locus YOR290C, strain snf2, stronger effect = lower value 0.991 | locus YPL051W, strain arl3, stronger effect = lower value 0.992 | locus YPL078C, strain atp4, stronger effect = lower value 1.01 | locus YPL106C, strain sse1, stronger effect = lower value 1.03 | locus YPL240C, strain hsp82, stronger effect = lower value 1.03
active: locus YDL005C, strain med2, stronger effect = lower value 0.246 | locus YDR069C, strain doa4, stronger effect = lower value 1.11 [resistant]
